Compound activity deposited in PubChem BioAssay by several laboratories.
SDO1 yeast rescue: growth rescue of sdo1-depleted yeast, primary screen, S. cerevisiae, bone marrow failure model. actives 0.21% (n = 140,000). S. cerevisiae sdo1-depleted JHY4D growth rescue, OD600 30 h; hits give high values; pdr5 snq2 efflux-pump mutant strain. z-score at 10 µM;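 active = z-score above 3 at both the 24 hr and the 30 hr optical density reads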
ROMK primary: ROMK potassium channel modulators, primary screen, cell-based, thallium flux, MLSMR library; ATP-sensitive inward rectifier potassium channel 1 (Homo sapiens), P48048; Tet-inducible ROMK, thallium flux fluorescence; actives lie on both sides; B-score at 10 µM; actives 2% (n = 130,000); AID 1918, 2009;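 active = signal ratio slope over the read window, or its plate-corrected B-score, at least 3 SD from the plate mean, either direction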;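 also: B-score of the F/F0 ratio slope over 7 to 12 s after thallium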
Target sequence (P48048 whole entry, looked up): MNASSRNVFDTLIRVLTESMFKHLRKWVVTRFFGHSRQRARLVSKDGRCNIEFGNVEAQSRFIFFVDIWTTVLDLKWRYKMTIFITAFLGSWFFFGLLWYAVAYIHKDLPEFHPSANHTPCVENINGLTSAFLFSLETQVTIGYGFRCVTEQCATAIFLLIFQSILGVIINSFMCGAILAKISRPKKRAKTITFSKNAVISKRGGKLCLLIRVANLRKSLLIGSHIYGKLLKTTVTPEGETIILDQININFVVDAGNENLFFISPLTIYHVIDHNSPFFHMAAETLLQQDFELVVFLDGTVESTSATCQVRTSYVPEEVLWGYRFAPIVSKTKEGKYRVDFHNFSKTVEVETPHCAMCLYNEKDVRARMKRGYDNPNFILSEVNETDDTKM
INS promoter inh: inhibitors of insulin promoter-driven GFP, primary screen, imaging, TRM-6 cells (human fetal islet line), eGFP reporter, cell count | inhibition, % at 2 µM | reporter expression induced with tamoxifen | actives 0.9% (n = 130,000) | AID 1273, 2008;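 active = inhibition above the mean plus 3 SD, with well images judged a real hit on visual review, cut at about 60% in these data, passing the limit was not always enough; inconclusive = inhibition over the cutoff but images rejected on review; inactive = inhibition not above the cutoff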
Measles CPE: compounds protecting cells from measles virus cytopathic effect, primary screen, measles RdRp inhibitor project, single point, MLSMR library, absorbance. Measles virus-infected cells, CPE protection. protection (pct of control), % at 4 µM. actives 1.5% (n = 140,000); in the data active = protection mostly above about 24%, no sharp cut-off; inactive = mostly below about 26%
ROMK hit retest: ROMK channel modulator hit retest, confirmation, cell-based, thallium flux, duplicate, resupplied hits | shares compounds with ROMK primary | normalized thallium flux (F/F0 slope) at 10 µM | actives 54% (n = 3,000) | AID 1917, 2009 | fluorescence ratio; hits give low values;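 active = Flux at 10 µM at least 3 SD below or above vehicle control mean in one or both replicates; inconclusive = no clear call, values can overlap the other calls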
Hits are given with their value; 0 = inactive; ? = inconclusive; - = no result shown. In the library only some 3% were active in any assay of this set; here they are far more common.

SMILES	SDO1 yeast rescue	ROMK primary	INS promoter inh	Measles CPE	ROMK hit retest
N#CCOc1nc(N2CCCCC2)nc(N2CCCCC2)n1	-	0	-	-	-
C=CCC1(N(C(C)=O)c2ccccc2)CCCCC1	-	0	-	-	-
COc1ccc(/C=C(\C#N)C(=O)OCCNC(=O)c2ccncc2)cc1	-	0	-	-	-
COc1cc([N+](=O)[O-])ccc1N/C=C/C(=O)c1cccs1	0	-	0	0	0.053
Cc1ccc(S(=O)(=O)N2CCN(C(=O)CN3CCCCC3)C2C(C)C)cc1 (configuration not stated)	0	0	0	0	-
CC(=O)NN1C(=O)/C(=C\c2ccc(Br)o2)SC1=S	0	-4.1	0	0	0.055
OC(CNCC1CCCO1)Cn1c2ccccc2c2ccccc21 (configuration not stated)	0	-4.13	-	0	0.061
CCN(CC)c1ccc(/C=C/C(=O)c2cccnc2)cc1	-	0	0	-	-
COc1ccc2c(Cl)c(C(=O)N/N=C3\CCCC(=O)C3)sc2c1	-	-3.1	-	-	0
CCNC(=O)COc1ncnc2scc(-c3ccc(F)cc3)c12	-	0	0	-	-
COc1cc(C2C(C#N)=C(N)Oc3cc4c(cc32)OCO4)cc(OC)c1OC (configuration not stated)	-	4.71	0	-	0
COc1cc(C2C(C#N)=C(N)Oc3cc(N(C)C)ccc32)cc2c1OCO2 (configuration not stated)	0	-	0	0	0.0576
Nc1nc(-c2ccc3c(c2)CCO3)cs1	-	0	-	-	-
O=[N+]([O-])c1cc(S(=O)(=O)N2CCCC2)ccc1O	0	0	0	0	-
COc1ccc(CNC(=O)c2ccc3c(=O)n(CCCN4CCCC4=O)c(=S)[nH]c3c2)cc1	-	0	0	-	-
CC(/C=C/c1ccc2c(c1)OCO2)=N/NC(=O)c1ccc(C)nc1	0	-	-	0	-
COc1ccc(OC)c(-c2cc(C(=O)Nc3c(C)nn(Cc4ccc(Cl)cc4)c3C)no2)c1	0	-2.6	0	0	0.065
O=C(N[C@@H](Cc1ccccc1)C(=O)NC1CCCCC1)c1ccco1	0	1.9	0	0	0
CC(=O)NN1C(=O)/C(=C/c2ccc(Br)o2)SC1=S	0	-	0	0	-
COc1ccccc1CCNCc1ccc(OC)c(OCc2ccccc2)c1	0	-	0	0	0.065
COc1ccc(CNc2oc(COc3ccc(Cl)cc3)nc2C#N)cc1	0	-2.14	-	0	0
COc1ccc(/C=C2\SC(c3ccc(C)cc3)=NC2=O)cc1OC	0	-	-	0	-
O=C(O)/C=C/C(=O)Nc1ccccc1C(=O)Nc1ccccc1	0	0	0	0	-
Cc1cc2ncn(S(=O)(=O)c3ccc(S(=O)(=O)N4CCOCC4)cc3)c2cc1C	0	-	0	0	-
COc1ccccc1-c1cc(C(=O)Nc2cccnc2)no1	0	5.1	-	0	0
SMILES	SDO1 yeast rescue	ROMK primary	INS promoter inh	Measles CPE	ROMK hit retest
O=C1CC(/C=C/c2ccc([N+](=O)[O-])cc2)=Nc2ccccc2N1	-	-	-	-	0.0568
CC1CCCCN1CCCNC(=O)c1ccc2c(=O)n(CCc3ccccc3)c(=O)[nH]c2c1 (configuration not stated)	0	-3.01	0	0	?
O=C(Oc1ccc(Nc2ncnc3ccccc23)cc1)c1cccnc1	-	-2.91	-	-	0.065
O=C(CSc1cn(Cc2ccccc2)c2ccccc12)NCc1ccc(F)cc1	0	0	0	0	-
O=C(Nc1ccc2c(c1)OCO2)c1ccc(Br)c(S(=O)(=O)N2CCCC2)c1	0	-2.9	0	0	0.066
COc1ccc(C(=O)NN(C)c2nc(-c3ccccc3)nnc2C(F)(F)F)cc1	0	0	-	0	-
NC(=O)c1ccc(NC(=O)COC(=O)C2(c3ccccc3F)CCCC2)cc1	-	-12.8	0	-	0
COc1ccc([N+](=O)[O-])cc1N(CC(=O)N1CCCCC1)S(C)(=O)=O	-	0	-	-	-
O=C(N/N=C/c1cn(-c2ccccc2)nc1-c1cc2ccccc2o1)c1cccnc1	0	-	0	0	0
CC(=O)c1cn(S(=O)(=O)c2ccccc2)c2ccccc12	0	0	-	0	-
CCCn1c2c(c(O)c(C(=O)NC)c1=O)CCCC2	0	-	0	0	-
Cc1cc(N2CCN(C(c3ccccc3)c3ccccc3)CC2)n2ncnc2n1	0	1.5	0	0	?
Cc1ccccc1CN1CCN(CC(=O)NCc2ccc3c(c2)OCO3)C1=O	0	0	-	0	-
N#Cc1ccc(/C=C/C(=O)c2cccnc2)cc1	-	-3.3	-	-	0.045
Oc1ccccc1N=Cc1c(O)ccc2ccccc12	-	-	-	-	0.045
C=CCN1C=CC(=CC=C(C#N)C#N)C=C1	-	-7.5	-	-	0.034
Cc1cc(C)c(C#N)c(Oc2ccc(F)cc2)n1	0	-	0	0	0
O=C(/C=C\Nc1ccc(Cl)cn1)c1ccc(Br)cc1	-	0	0	-	-
COCC(=O)N(CCc1ccc(OC)c(OC)c1)Cc1cc2cc(C)ccc2nc1Cl	-	0	-	-	-
CS(=O)(=O)N1Cc2ccccc2CC1C(=O)O (configuration not stated)	-	0	0	-	-
Cc1ccc(/C(O)=C/c2nc3cc(C)ccc3oc2=O)cc1	-	-2.4	-	-	0.048
CCN(c1ccccc1)S(=O)(=O)c1ccc(OC)c(NC(=O)CNCCc2ccccc2)c1	-	-6.63	0	-	0.0498
COc1ccc(C(=O)NCC(O)COc2ccc(C(C)(C)C)cc2)cc1[N+](=O)[O-] (configuration not stated)	0	0	0	0	-
CCn1c(/C=C/c2c(C)[nH]c3ccccc23)nc2ccccc2c1=O	0	-	0	0	0.047
CCCCCCCCCCCCOC(=O)C[N+](C)(C)C	-	-3.84	-	-	0.048
SMILES	SDO1 yeast rescue	ROMK primary	INS promoter inh	Measles CPE	ROMK hit retest
O=C(O)/C(=C\c1ccccc1OC(F)F)Sc1nnc(-c2ccc(F)cc2)o1	-	-3	0	-	0.056
CCCCn1c(=O)c(CC(C)=O)nc2ccccc21	0	0	0	0	-
Clc1cccc(-c2cc3nc4c(c(N5CCOCC5)n3n2)CCCC4)c1	0	-3.9	0	0	0.064
COc1cccc(C(=O)Oc2ccc(N3C(=O)CCC3=O)c(C)c2)c1	-	0	-	-	-
Cc1cccc(OCCN2CSC(=S)N(C)C2)c1	0	-	-	0	-
COc1ccc(S(=O)(=O)NCCC(C)C)cc1C	0	0	-	0	-
Cn1nnnc1SCc1ccc(C(=O)Nc2nccs2)cc1	0	-	-	0	-
